PBM binding z-score data for 40 sequences are collected here from the supplement of paper PMC6555819.

The test system of this experiment is LXRa:RXRa (NR concentration 270 nM, RXRa partner concentration 90 nM). Nature of the experiment: PBM binding z-score (relative to random genomic background probes); higher = stronger binding; sequences stand for … in GC…GCGATTGACAGCGTAGAATGAAGG
The method, boiled down: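 On custom Agilent 4×180K arrays, double-stranded probes with 34-nt variable regions carried direct-repeat seeds, single-nucleotide variants, half-site ablations or random human genomic background. Ligand-free nuclear receptor dimers were applied for 1 h, and binding was read with antibodies against each partner (one per run). Binding z-scores come from regression-normalized fluorescence, with the random background probes as reference.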
TGAATGAGGTTAAAGATCTGGGAACGTGGCGTCG came in with a PBM binding z-score of 2.16.
Then CTCGCAAGGTCGGTTGAGGTGAGTATACGGATAA, with 0.469; and CCACACAGGTGAAAGGTAACTCAGTCTGGTACGC, with 1.03.
With CCTACTGCGCCAAGGTCATTGATCAGTCAAAGCA the figure was 3.48; with TCTATTAGTTGAAGTGCAACCGACGAGTCCGTTT, 0.953.
With AGAACGAGGGCAATGAGTAGATAGCACGGGTGGC the figure was 0.27.
TTGCCAAGGTGAAGGTCGTTGATCCCTCTGTAGA came in with a PBM binding z-score of 1.79.
Then TCTAGTTGGTCACGGAGGTCACACACGACGGGTA, with 3.39; and ACAGACAGGTTAGTGAAGGTAACTCAGCTGGACG, with 0.393.
With GCGATTGGGGCAAAGCAGGTTACCATAAGGTTGG the figure was 0.0851; with ATCTCTAGGTAAGACTCCGTTCAGTGAAGAACGC, 0.425; with CCGACTGGGCCACGAAAGGTCATTGATTCAGTGA, 4.99.
With AATACAGGGTCATTGTAGGCCAGAGTACGCACAG the figure was 6.93; with TTACCAAGGTGAGCTGAGGTCGTGGATCCAACTC, 0.85.
In turn, TCTATTAGTTGATTAGGGCAACCGCAACAGCGGA registered a PBM binding z-score of 0.405.
Sequence AGTCAAAGTTCATCTAGGTAACCTAAGATATGCT showed a PBM binding z-score of 6.2.
Sequence TCAGACAGGTGAAGGTAACGCAGGTACGCAGTCG yielded a PBM binding z-score of 0.481.
With AGAATGAGGTTATATGTAGATCAGGGAAGAAAGT the figure was 1.96; with GCTCGGAGGACAAGGTCAGAGATTTGTCCGTAGA, 1.62.
With TCTGCTAGGTCAGTTGGTCAGGTAACGAGCTGCC the figure was 0.456.
In turn, CCTCGGAGGACTACAGGAGGTCAGAGCTGCCAGA gave a PBM binding z-score of 3.27.
GGAACGACGGCAAGTTGATAGCAGAGTTTGATGG gave a PBM binding z-score of -0.528.
With ATCTCTAGGTAAAGATAGTTCTGTGAATGCAAAT the figure was 0.239; with CGTCCAGGGTCAGAGAGGTCAGTGAATGCCGAGT, 4.8.
Then TCTAGTTGGTCACGGAGGTCACACCCGACGGGTA, with 3.31; and TCATATAGGTAAATGCTAAGTGAAAGTCCGATCT, with 0.928.
With TCTGCTAGGTCAGCTGGTCAGCTAACGAGCTGCC the figure was 0.826; with CTACCAAGGTGAACAAGGGCGTTGATTACTATTC, 0.274.
In turn, AGTCAAAGTTCAAGACGAGGTAACGTAAAGCACG returned a PBM binding z-score of 5.72.
With GCTGCTAGGTCAGGTTGATCAGCTAACGGGTACG the figure was 0.585; with CCTTACGGGTCAAGGTTTTAGCACGGGTGGTACG, 3.1; with TGAATGAGGTTATGAGATCAGGGAACGTTGCAAA, 1.4.
Then AGAACGAGGGCACGCTGAGTTCATAGCAGAGTAG, with 3.15; and AGTCAAAGTTCACTAGGTAACCTAAGATTCAGCT, with 5.38; and GTACCAAGGTGAATAGGTCGTGGATGAGTAGGCG, with 1.07.
With CTCCAAAGGTCGTGCTCAGGTGAGTATACCAAAC the figure was 4.42; with TGATATAGGTAAACAGGTGAAAGTCCGTAAGTTA, 0.353; with TCTATTAGTAGATTAGGGCAACCGAAACAGCGGA, 0.084.
For CGTCCAAGGTCATAGGAGGTCAGTGAGGACAGAT, the PBM binding z-score came to 7.5.
With TCTCGGAGGACACGGAAGGTCAGAGCTCGACATC the figure was 1.8.
